Data on 37 compounds can be found in the supplement of paper PMC4206467.

Each structure is given as a SMILES string.

This experiment relates to Perkinsus marinus PRA240. As to the kind of experiment: ATP content (proliferation) relative to DMSO control; higher = more parasite growth (less inhibition). As to conditions: 20 µM; 4 days. The method, then:
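Perkinsus marinus PRA240 trophozoites (2-5x10^6 cells/ml, 100 µl, 96-well) were exposed once to MMV Malaria Box compounds at 20 µM (0.1% DMSO) in triplicate. ATP content (ATPlite bioluminescence) was read at day 4 post-exposure and normalised to DMSO + cells control wells (100% activity). Compounds were identified by joining plate and well to the Malaria Box list.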
In the case of `Oc1ccc(-c2nc(-c3ccc4oc5ccc(-c6[nH]c(-c7ccc(O)cc7)nc6-c6ccccc6)cc5c4c3)c(-c3ccccc3)[nH]2)cc1`, the ATP content was determined as 124%. The same measure for `CC(Oc1ccc(NC(=O)c2cccs2)cc1)C(=O)c1ccc(Cl)cc1` (configuration not stated): 55.4%; for `CC(C)CNC(=O)c1c(N)n(CCc2ccccc2F)c2nc3ccccc3nc12`: 90.4%; for `COc1ccc(C(=O)NC(c2ccc(Cl)cc2Cl)c2cc(Cl)c3cccnc3c2O)cc1` (configuration not stated): 96.4%. In turn, `Nc1nc(Nc2cccc(F)c2)nc2ccccc12` displayed an ATP content of 26%.

In turn, `CCN1CCN(c2c(C(=O)c3ccccc3)cnc3cc(OC)c(OC)cc23)CC1` displayed an ATP content of 199%.

On to `CCC(=O)Nc1nnc(Cc2ccc(OC)c(OC)c2)s1`, for which the ATP content was 103%. Then `CCCCc1c(C)nc2c(OC)cccc2c1O`, with 37.3%; and `COc1ccc(C2Sc3ccccc3N=C3C2=C(O)c2ccccc23)cc1` (configuration not stated), with 46.2%. The same measure for `O=C(Nc1cccc(-c2nc3ccccc3[nH]2)c1)c1cccc(NC(=O)c2ccco2)c1`: 126%. Then `COc1cc(-c2nc(-c3ccccc3)c(-c3ccccc3)[nH]2)cc(OC)c1O`, with 61.1%. Consider `CCOC(=O)C1=CN(C)C=C(C(=O)OCC)C1c1cc(Br)c(OCC)c(OC)c1`, for which the ATP content came to 121%. Then `COc1cc2c3cc1Oc1c(OC)c(OC)cc4c1C(Cc1ccc(O)c(c1)Oc1ccc(cc1)CC3N(C)CC2)N(C)CC4` (configuration not stated), with 144%; and `O=C(Nc1ccc(-c2nc3cc4ccccc4cc3[nH]2)cc1)c1cccc(Br)c1`, with 124%; and `COc1ccc(N2CCN(C(CNC(=O)CC(C)(C)C)c3ccc4c(c3)OCO4)CC2)cc1` (configuration not stated), with 211%.

`CCOc1ccccc1CNC(=O)C1c2ccccc2C(=O)N(CC(C)C)C1c1cccs1` (configuration not stated) came in with an ATP content of 78.8%. Then `Oc1c2c(nc3ccccc13)CCCC2`, with 42.5%; and `CCOC(=O)C1(Cc2ccccc2)CCN(Cc2cccc(OC)c2O)CC1`, with 143%; and `Cc1[nH]c(-c2ccc(F)cc2)cc1C(=O)NC1CCN(Cc2ccccc2)CC1`, with 108%. Then `O=C(Nc1ccccc1O)c1ccc(-c2ccc(Cl)cc2Cl)o1`, with 82.5%; and `OC1CCCCC1C1(NC(=S)Nc2ccccc2)CCCCC1` (configuration not stated), with 127%; and `Cn1c(C(=O)c2cccc3ccccc23)nc2ccccc21`, with 55.5%. The same measure for `CC1CCCCN1CCCNC(=O)c1ccc2c(c1)sc1nc(-c3ccc(F)cc3)cn12` (configuration not stated): 133%; for `CCOC(=O)c1cnc2ccc(Cl)cc2c1NCCCN(C)C`: 147%. `Cc1ccc(-c2cc(C(=O)Nc3ccc(S(=O)(=O)N4CCCCC4)cc3)[nH]n2)c(O)c1` yielded an ATP content of 104%. Then `CC(=O)NCCc1nc2ccccc2n1Cc1ccc(C(C)C)cc1`, with 120%; and `CN(C)c1ccc(N2C(N)=NC(N)=NC2(C)C)cc1`, with 114%. For `Cc1ccc2cc3c(N)c4c(C)ccc(C)c4nc3nc2c1`, the ATP content worked out at 142%. Then `O=C(Nc1ccc(Cl)c(Cl)c1)Nc1ccc(Cl)c(Cl)c1`, with 91.6%; and `O=C(NC1CCCC1)c1ccc(N2CCC(NCc3cccc(C(F)(F)F)c3)CC2)cc1`, with 103%; and `CC1CC(C)CN(C(=O)c2ccc(Cl)cc2Cl)C1` (configuration not stated), with 135%. `C=CCc1c(C)nc2ccccc2c1O` returned an ATP content of 48%.

`COc1ccc2nc(C)cc(Nc3cccc(O)c3)c2c1` registered an ATP content of 109%. As to `Oc1ccc2ccccc2c1CNc1nc2ccccc2[nH]1`, the ATP content came out at 65.9%. Compound `Cc1cc(NC(=O)c2ccc(-c3ccccc3)cc2)no1` returned an ATP content of 69.1%. Then `CCn1c(SCC(=O)Nc2cc(C(F)(F)F)ccc2Cl)nc2ccccc2c1=O`, with 102%. The same measure for `COc1cc2cc(C(=O)Nc3ccccc3)c(N)nc2cc1OC`: 44.3%.
